PriA SSB inh: blocks PriA binding to SSB C-terminal tail | AlphaScreen SSBct-PriA binding, biotinylated peptide | inhibition, % at 33 µM | hit rate 0.6% among 430,000 | AID 1272365; in the data active means inhibition mostly above about 37%, no sharp cut-off; inactive means mostly below about 20%;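 further: plate controls were negative control peptide for no effect and reference peptide for full effect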
3CLpro inhibitor: SARS-CoV 3CLpro protease inhibition; P0C6X7; AID 1706; recombinant SARS-CoV 3CLpro, quenched FRET peptide cleavage; hit rate 0.14% among 290,000; inhibition, % at 6 µM; in the data active means inhibition above about 12%
BJeLR viability: kills HRASV12-expressing BJeLR cells | BJeLR (HRASV12) viability, CellTiter-Glo ATP luminescence, 48 h | inhibition, % (test concentration not listed) | hit rate 0.17% among 300,000 | AID 1554; in the data active means inhibition above about 50%
* = called active by the depositor; . = no result shown; ! = repeats disagree. Only some compounds are listed: those with a hit (about 0.78% of all), similar ones and a draw of the others.

SMILES | PriA SSB inh | 3CLpro inhibitor | BJeLR viability
O=C(Nc1ccc2c(c1)N(C(=O)c1cccs1)CCC2)c1cccc(C(F)(F)F)c1 | -15.0 | . | .
C=CCn1c(SCCC(=O)Nc2ccc(-c3nc4ccccc4s3)cc2)nc2scc(-c3ccccc3Cl)c2c1=O | -3.0 | . | .
COc1cc(-c2nc3ccc(C)cn3c2Nc2ccc3c(c2)OCCO3)ccc1O | 54.5* | -2.7 | 1.1
O=C(Cc1ccccc1F)N1CCN(c2ccc(-c3ccccn3)nn2)CC1 | 34.4 | . | .
CC(=O)c1ccc2c(c1)N(CCCN1CCC(CCO)CC1)c1ccccc1S2 | 3.2 | . | .
O=C(c1ccc2noc(-c3ccccc3)c2c1)N1CCC(n2ccnn2)CC1 | -1.0 | . | .
O=S(=O)(Cc1ccco1)C1CCN(S(=O)(=O)CCCOc2ccccc2)CC1 | 87.0* | . | .
CCN(CC)c1ccc(C=NN=C(N)N)c(O)c1 | 20.2 | . | .
O=C(c1ccc(N2CCOCC2)c([N+](=O)[O-])c1)N1CCN(c2ccccc2)CC1 | -0.8 | . | .
O=C(c1ccccc1F)N1CCN(c2ccc(-n3cccn3)nn2)CC1 | 2.0 | . | .
O=C(Nc1nc(-c2ccccn2)cs1)c1ccc(Cl)s1 | 31.5 | 2.2 | -4.1
COc1ccc2c(=O)c(Oc3ccc(C(=O)NCCN4CCOCC4)cc3)c(C)oc2c1 | -13.0 | . | .
O=C(NCCCn1ccnc1)C(=O)NCc1ccc(Cl)cc1 | -13.5 | 1.1 | 1.5
O=C(CSc1nnc(-c2sc3ccccc3c2Cl)o1)NC1CCCCC1 | -20.0 | . | .
COc1ccc(Cc2nnc(SCC(=O)N3CCN(c4ccccc4)CC3)o2)cc1 | 5.8 | 3.9 | -0.2
O=C(C1COc2ccccc2O1)N1CCN(Cc2nc3ccccc3[nH]2)CC1 (stereo unspecified) | -15.0 | . | .
CCOc1ccc(N2CCn3c(SC)nnc32)cc1 | -9.0 | . | .
Cc1ccccc1-c1nc(C#N)c(N2CCN(C)CC2)o1 | 26.7 | . | .
CN1CCN(C(=S)c2cn(CCOc3ccccc3F)c3ccccc23)CC1 | 39.3* | -1.9 | 3.1
Cc1noc(C)c1C(=O)NCC1CCCN1c1nc2ccccc2o1 (stereo unspecified) | -6.0 | . | .
Cc1cc(=O)[nH]c(-n2nc(C)cc2C)n1 | -10.6 | -1.2 | 3.5
Cc1cc(SCC(=O)Nc2ccccc2C)nc(-c2ccc(F)cc2)n1 | -8.0 | . | .
O=C(NCc1cc(C2CC2)n(C2CCCC2)n1)c1ccccc1Br | -9.0 | . | .
C=CCN1C(=O)C(C)(C)COc2ccc(NS(=O)(=O)c3ccc(OC)c(C)c3)cc21 | 5.0 | . | .
COc1ccc(S(=O)(=O)Nc2ccc3c(c2)N(C)C(=O)C(C)(C)CO3)cc1OC | -8.0 | . | .
SMILES | PriA SSB inh | 3CLpro inhibitor | BJeLR viability
O=S(=O)(NCCNc1ccc(Nc2ccccn2)nn1)c1ccc(C(F)(F)F)cc1 | 22.0 | . | .
COc1cnc(-c2ccccn2)nc1Oc1cccc(Cl)c1 | 7.0 | -7.0 | -11.1
O=[N+]([O-])c1ccccc1NCCOc1ccccc1 | 38.6* | 1.9 | -0.6
COc1ccc(S(=O)(=O)CC(=O)Nc2nc(-c3ccccn3)cs2)cc1 | 88.0* | . | .
CC(C)(C)C(=O)Nc1ccccc1C(=O)NCCCn1ccnc1 | 50.5* | 3.8 | -5.8
Cn1c(SCC(=O)Nc2ccc(F)cc2)nc2c(-c3ccccc3)c[nH]c2c1=O | -12.0 | . | .
COc1ccc(CCC(=O)NCCSc2ncc(-c3ccc(OC)cc3)[nH]2)cc1 | 38.0* | . | .
Cc1ccccc1-c1nc(C#N)c(N2CCCCC2)o1 | 59.4* | -0.3 | -1.1
O=C(NCCNc1ccc(Nc2ccccn2)nn1)[C@@H]1CCCO1 | 52.0* | . | .
O=C1/C(=C/c2ccc(Cl)cc2)SC(=S)N1CCC(=O)N1CCCCC1CCO (stereo unspecified) | 6.3 | 1.4 | 4.8
COc1ccc(OC)c2c1C(=O)C(Cl)=C(Cl)C2=O | 1.0 | 1.9 | 91.4*
CN1CCN(c2ccccc2NC(=O)c2ccc(N3CCCC3)c([N+](=O)[O-])c2)CC1 | 26.9 | 2.6 | 3.8
CN(CC(=O)NCCn1ccc(-c2ccsc2)n1)S(C)(=O)=O | -6.0 | . | .
CS(=O)(=O)c1ccc2nc(NC(=O)c3ccccc3Cl)sc2c1 | -7.4 | 3.2 | 4.3
CCN1CCCc2cc(CCNC(=O)NC(C)(C)C)ccc21 | 44.0* | . | .
COc1ccc(CCNC(=O)NCCN2CCC(c3cccs3)CC2)cc1 | -10.0 | . | .
C=CCc1ccc(OCC(O)CN2C(C)CCCC2C)c(OC)c1 (stereo unspecified) | -8.0 | . | .
O=c1[nH]c(-c2ccccn2)nc(C(F)(F)F)c1Br | 82.9* | 2.8 | 0.2
O=C(Nc1ccc(OC(F)(F)F)cc1)c1n[nH]c2ccccc12 | -11.0 | . | .
COc1ccc(OC)c2sc(N(CCCN3CCOCC3)C(=O)c3ccn(C)n3)nc12 | -7.0 | . | .
CSC1=NC(C(Cl)(Cl)Cl)N=C(c2ccc(C)cc2)N1 (stereo unspecified) | -0.8 | 1.0 | 56.0*
Cc1c(NC(=O)c2ccccc2)cccc1[N+](=O)[O-] | -12.9 | -2.1 | 3.8
CCOc1ccc(NC(=O)CN(C)C(=O)c2ccc(OCc3ccccc3)c(OC)c2)cc1OCC | 42.4* | . | -2.2
O=C(Cn1c(=O)oc2cc(S(=O)(=O)N3CCCC3)ccc21)NCc1ccc(F)cc1 | 104.2* | 0.1 | 17.2
COc1ccc2c(c1)C(=NN)c1cc(OC)ccc1-2 | 47.0* | -5.5 | -9.3
SMILES | PriA SSB inh | 3CLpro inhibitor | BJeLR viability
c1ccc(-c2nc(N3CCOCC3)c3ccccc3n2)nc1 | 61.7* | 2.8 | -1.9
COc1ccc(S(=O)(=O)CCCC(=O)N(Cc2cccnc2)c2nc3ccc(F)cc3s2)cc1 | -11.0 | . | .
N#Cc1nc(COc2ccccc2)oc1N1CCN(Cc2ccccc2)CC1 | -24.5 | -1.4 | -2.5
CCN1CCCc2cc(CCNC(=O)c3ccc(C(F)(F)F)cc3)ccc21 | 27.0 | . | .
COc1ccc(Cl)cc1C(=O)NCC(c1cccs1)N1CCc2ccccc21 (stereo unspecified) | -26.0 | . | .
O=C(NCCn1ccnc1-c1ncccn1)C1c2ccccc2Oc2ccccc21 | 53.0* | . | .
O=C(NCCCn1ccnc1)C(=O)Nc1ccc(Cl)cc1 | -9.0 | . | .
CN1CCN(c2ccc(C(=O)c3ccc(Br)cc3)cc2[N+](=O)[O-])CC1 | 43.3* | 2.2 | 10.6
COc1ccc(CC(=O)Nc2nc(CN3CCc4ccccc4C3)cs2)cc1OC | 52.0 | . | .
O=C(CC1CCCCN1S(=O)(=O)c1ccc(Cl)cc1)Nc1ccc2c(c1)OCCO2 (stereo unspecified) | 0.0 | . | .
O=C(Nc1ccc(SC(F)F)cc1)c1ccc(Cl)c([N+](=O)[O-])c1 | 10.0 | . | .
Oc1ccc(F)c2cccnc12 | 81.2* | -2.2 | 2.6
Cc1cc(Nc2ccccc2)c2c([N+](=O)[O-])ccc(C)c2n1 | 60.4* | -0.3 | -1.1
Oc1ccc(Br)c2cccnc12 | 52.0 | . | .
CCCN1CCCc2cc(CCNC(=O)c3ccccc3OC)ccc21 | 73.0* | . | .
Cc1cc(C(=O)Nc2ccc(Nc3ccccc3)cc2)ccc1[N+](=O)[O-] | 54.1* | 2.9 | 6.5
CCCSc1cc(NCCOC(=O)CCC)c([N+](=O)[O-])c2nonc12 | -2.8 | 3.1 | -12.5
CCc1nc(N2CCN(C(C)=O)CC2)c2c3c(sc2n1)CC(C(C)(C)C)CC3 (stereo unspecified) | 6.6 | 0.4 | -6.5
CCOC(=O)c1cn(CC(=O)NCCc2ccc(OC)c(OC)c2)c2nc(C)ccc2c1=O | -28.0 | . | .
COc1ccc(NCc2ccc(OC)c(Cn3ccnc3)c2)c(OC)c1 | 72.7* | -1.8 | 8.9
Cc1ccccc1NC(=O)c1ccc(Nc2c([N+](=O)[O-])cc([N+](=O)[O-])c3ccccc23)cc1 | 47.9* | 7.3 | 14.4
c1ccc(-c2nc3ccccc3[nH]2)cc1 | -12.5 | -6.0 | 5.6
COC(=O)N1CCC(CNC(=O)Cc2cccs2)CC1 | -9.0 | . | .
CC(=O)Nc1ccc(S(=O)(=O)N2CCCC2C(=O)Nc2ccc3c(c2)OCCO3)cc1 (stereo unspecified) | -8.0 | 4.5 | -0.7
COc1cnc(-c2ccccn2)nc1OC | 112.0* | . | .
CCOC(=O)N1CCN(C(CC(=O)OC)C(=O)OC)CC1 (stereo unspecified) | 76.0* | . | .
Cc1cc(SCC(=O)Nc2cccc(C(F)(F)F)c2)nc2ccccc12 | 0.0 | . | .
O=[N+]([O-])c1ccccc1Nc1cccc(F)c1 | 48.7* | . | .

Screening results: PubChem, several laboratories
